The results in this text go back to the supplement of paper PMC8728848.

The entries come from a sample that favours the strongest signals as a whole.

The experiment has as its system Fuc(a1-3)[Gal(b1-4)]Glc6S. Kind of experiment: glycan array binding signal (z-score within array); higher = stronger binding. To be noted: glycan notation: IUPAC condensed, linker removed. The procedure, abridged:
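Negative Z-scores can be read as non-binding. The Z-score is calculated within each array and then averaged across arrays of one protein sequence at different concentrations or buffers and across linkers. Arrays, 3228 in all, were curated from the Consortium for Functional Glycomics database and kept only where the protein sequence was available.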
In the case of “SiiE (Salmonella typhimurium), A0A0H3NVH0”, the “glycan array binding signal (z-score)” value was found to be 1.25.

With AgI/IIC123-GFP (Streptococcus mutans), the “glycan array binding signal (z-score)” value was -0.357.

Turning to BambL (Burhholderia ambifaria), Q0B4G1, the “glycan array binding signal (z-score)” value is -0.021.
